“And” between values parts separate entries of the source, which are not always exact repeats. Identical values can stand only once. Inconclusive results are not listed. The source made the active and inactive calls. Unless noted, the call rests on the fitted dose curve; in most records, active means well fitted curve in the direction sought with a large enough effect in the repeat runs; inconclusive means weak or mixed curves; inactive means no such curve, though single readings can be large; an effect the other way counts as inactive or inconclusive.

Among the data in PubChem BioAssay (Tox21) are Potency and outcome values, retold here.

The nature of experiment [1]: qHTS assay for small molecule agonists of the p53 signaling pathway (AID 651631; calls by dose curve; further: nearly all actives have a fitted effect of over 15% in size). The following applies: HCT-116 p53RE-bla reporter, beta-lactamase FRET ratio, 16 h; series mostly up to 73.3 µM. In outline: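 Quantitative high-throughput format: 4,000 p53RE-bla HCT-116 cells/well, 5 h pre-incubation, 16 h compound exposure at 37 °C, 2 h room-temperature substrate step, fluorescence intensity measured.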
(In general: qHTS replaces the single test concentration by a dilution series.)

Experiment [2] in a line: qHTS assay for small molecules that induce genotoxicity in human embryonic kidney cells expressing luciferase-tagged ATAD5 (AID 651632). Further: nearly all actives have a fitted effect of over 15% in size. The following applies: HEK293T ATAD5-luciferase induction, 16 h; series mostly up to 83.3 µM. In outline:
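Increased luciferase signal from ATAD5-tagged reporter cells indicates DNA-damage-driven ATAD5 induction. HEK293T cells are treated for 16 hr at 37C before detection with Amplite.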

Experiment [3] in a line: qHTS assay for small molecule agonists of the p53 signaling pathway - cell viability (AID 651633; calls by dose curve; further: nearly all actives have a fitted effect of over 30% in size). The following applies: p53RE-bla HCT-116 viability, ATP luminescence, 16 h; series mostly up to 83.3 µM. In outline: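 p53RE-bla cells, seeded at 4,000 per well and rested 5 h at 37 C/5% CO2, received compounds in DMSO for 16 h at 37 C. CellTiter-Glo was then added, and luminescence was read after 30 min at room temperature to gauge cytotoxicity.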

Experiment [4] in a line: qHTS assay for small molecules that induce genotoxicity in human embryonic kidney cells expressing luciferase-tagged ATAD5 - cell viability (AID 651634; calls by dose curve; further: nearly all actives have a fitted effect of over 25% in size). Conditions: HEK293T ATAD5-luc cells viability, CellTiter-Fluor, 15.5 h; series mostly up to 83.3 µM. In outline:
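Cytotoxicity counterscreen in HEK293T cells bearing an ATAD5-luciferase reporter: live-cell protease activity measured by CellTiter-Fluor fluorescence after 15.5 hr compound exposure.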

A short description of experiment [5]: qHTS assay for small molecule disruptors of the mitochondrial membrane potential - cell viability (AID 720634; calls by dose curve;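 further: human HepG2 liver cancer cells; nearly all actives have a fitted effect of over 20% in size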). The following applies: HepG2 viability, ATP luminescence (CellTiter-Glo), 1 h; series mostly up to 83.2 µM. In outline:
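After overnight attachment at 37 C, HepG2 cells received compound or DMSO vehicle for 1 hr. Viability is then taken from ATP-driven luminescence following a 30 min room-temperature CellTiter-Glo step.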

Experiment [6] in a line: qHTS assay for small molecule disruptors of the mitochondrial membrane potential (AID 720635). Further: potency means the concentration at half of the fitted maximal effect. Conditions: HepG2 mitochondrial membrane potential, Mito-MPS dye ratio; series mostly up to 83.2 µM. In outline:
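HepG2 cells (2,000/well) attached overnight at 37C, then took compound for 1 hr at 37C, 5% CO2. Mito-MPS dye was added for 30 min; fluorescence was read at 490/535 nm (monomers) and 540/590 nm (aggregates).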

Experiment [7] is described as follows: qHTS assay to test for compound auto fluorescence at 590 nm (red) in HepG2 cells (AID 720674). Conditions: HepG2 autofluorescence, red 540/590 nm, 1 h; series mostly up to 91.3 µM. In outline: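 Intrinsic compound fluorescence in the red window (Ex/Em 540/590 nm) is measured in attached HepG2 cells exposed for 1 hr, DMSO vehicle as baseline, benchmarked to Rose Bengal sodium.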

Experiment [8] can be described thus: qHTS assay to test for compound auto fluorescence at 535 nm (green) in HepG2 cells (AID 720675). The following applies: green autofluorescence 485/535 nm, 1 h; series mostly up to 91.3 µM.
A short description of experiment [9]: qHTS assay to test for compound auto fluorescence at 460 nm (blue) in HEK293 cells (AID 720678). The following applies: blue autofluorescence 405/460 nm; series mostly up to 91.3 µM. In outline:
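After cell attachment (4-5 hr, 37C), compounds were pinned onto HEK293 monolayers in 10% dialyzed FBS medium. The blue channel (405/460 nm) was read following overnight culture. Equivalency was calculated against triamterene.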

The nature of experiment [10]: qHTS assay to test for compound auto fluorescence at 590 nm (red) in HEK293 cells (AID 720679). The following applies: red autofluorescence 540/590 nm; series mostly up to 91.3 µM. In outline: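 Plates of HEK293 cells (10% dialyzed FBS) are treated with 23 nL compound or DMSO vehicle after a 4-5 hr attachment period, incubated overnight at 37C, and read for red fluorescence at 540/590nm.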

As to `CC(=O)c1ccc(S(=O)(=O)NC(=O)NC2CCCCC2)cc1`, the Potency result in experiment [1], in experiment [2], in experiment [3], in [4], in experiment [5] and in [6] was “inactive” in each case. For the same compound, the compound was classed as inactive in experiment [7], in experiment [8], in [9] and in experiment [10].

Turning to `CCCCOCCOCCOC(C)=O`, the Potency result in experiment [1], in [2], in [3], in [4], in experiment [5] and in [6] was “inactive” throughout. For the same compound, the compound was classed as inactive in [7], in [8], in experiment [9] and in [10].

For `Cc1cccc(C)c1O`, the Potency entry in [1], in experiment [2], in experiment [3], in experiment [4], in experiment [5] and in experiment [6] was “inactive” throughout. Further, the call in experiment [7], in [8], in [9] and in [10] was inactive.

As to `OCCCc1ccccc1`, the Potency result in experiment [1], in experiment [2], in [3], in experiment [4], in experiment [5] and in experiment [6] was “inactive” throughout. Also, the outcome in [7], in experiment [8], in experiment [9] and in experiment [10] was inactive.

In the case of `C=C(C)C(N)=O`, the Potency result in [1], in experiment [2], in experiment [3], in [4], in [5] and in experiment [6] was “inactive” in each case. Also, the outcome in [7], in [8], in experiment [9] and in [10] was inactive.

On to `CC(O)COc1ccccc1` (centres undefined), for which the Potency result in experiment [1], in [2], in experiment [3], in [4], in [5] and in [6] was “inactive” each time. In addition, the result in experiment [7], in [8], in experiment [9] and in [10] was inactive.

As for `C1CNCCN1`, the Potency result in experiment [1], in [2], in experiment [3], in [4], in experiment [5] and in [6] was “inactive” each time. Further, the compound was classed as inactive in [7], in [8], in [9] and in experiment [10].

In the case of `C[C@]12CC[C@@H]3c4ccc(O)cc4C[C@@H](CCCCCCCCCS(=O)CCCC(F)(F)C(F)(F)F)[C@H]3[C@@H]1CC[C@@H]2O` (some centres undefined), the Potency result in [1], in experiment [2], in experiment [3] and in experiment [4] was “inactive” each time. The Potency in experiment [6] is 2.66 µM (active) and 2.73 µM (active). In addition, the compound was called inactive in experiment [7], in experiment [8], in [9] and in [10].

As for `Cc1cccc2ccccc12`, the Potency result in [1], in [2], in experiment [3], in experiment [4], in [5] and in experiment [6] was “inactive” each time. Moreover, the compound was classed as inactive in experiment [7], in [8], in [9] and in experiment [10].

With `COc1ccccc1NC(=O)CC(C)=O`, the Potency result in experiment [1], in [2], in experiment [3], in experiment [4], in experiment [5] and in [6] was “inactive” in each case. Besides, the outcome in experiment [7], in experiment [8], in experiment [9] and in [10] was inactive.

Take `CCN1CCCC1=O`: the Potency entry in [1], in experiment [2], in experiment [3], in experiment [4], in experiment [5] and in experiment [6] was “inactive” each time. In addition, the compound was classed as inactive in experiment [7], in experiment [8], in experiment [9] and in [10].

In the case of `CCCCCCCC(=O)OCC(O)CO` (centres undefined), the Potency result in experiment [1], in [2], in [3], in [4], in [5] and in experiment [6] was “inactive” in each case. In addition, the call in experiment [7], in experiment [8], in experiment [9] and in experiment [10] was inactive.

For `O=C1CCCCCN1`, the Potency result in experiment [1], in [2], in experiment [3], in experiment [4], in experiment [5] and in experiment [6] was “inactive” throughout. Also, the outcome in experiment [7], in experiment [8], in [9] and in [10] was inactive.

For the compound `O=C(O)Cc1cccc2ccccc12`, the Potency entry in experiment [1], in [2], in [3], in experiment [4] and in [5] was “inactive” each time. Moreover, the compound was called inactive in experiment [7], in [8], in experiment [9] and in experiment [10].

Take `COC(=O)C1CCC(C(=O)OC)CC1` (centres undefined): the Potency entry in experiment [1], in experiment [2], in experiment [3], in experiment [4], in [5] and in [6] was “inactive” each time. The result in experiment [7], in experiment [8], in [9] and in experiment [10] was inactive.

As for `C[C@]12C[C@H](O)[C@H]3[C@@H](CCC4=CC(=O)CC[C@@]43C)[C@@H]1CC[C@@H]2C(=O)CO`, the Potency entry in experiment [1], in experiment [2], in experiment [3], in [4], in [5] and in [6] was “inactive” in each case. Moreover, the result in experiment [7], in experiment [8], in experiment [9] and in experiment [10] was inactive.

With `CC1=NN(c2ccccc2)C(=O)C1`, the Potency entry in [1], in experiment [2], in experiment [3], in experiment [4] and in experiment [5] was “inactive” in each case. Further, the Potency in [6] was 11.9 µM (active) and 61.5 µM (active). The compound was called inactive in experiment [7], in experiment [8], in experiment [9] and in experiment [10].

On to `CN(C)C=O`, for which the Potency entry in [1], in [2], in [3] and in [4] was “inactive” throughout. Further, the result in experiment [7], in [8], in [9] and in experiment [10] was inactive.

Turning to `NC(=O)N/N=C/c1ccc([N+](=O)[O-])o1`, the Potency result in [1], in [2], in [3] and in experiment [5] was “inactive” each time. Moreover, the Potency in [6] is 15.4 µM (active). The result in experiment [7], in [8], in [9] and in experiment [10] was inactive.

For `COC1=CC(=O)C[C@@H](C)[C@]12Oc1c(Cl)c(OC)cc(OC)c1C2=O`, the Potency entry in experiment [4], in experiment [5] and in [6] was “inactive” each time. For the same compound, the result in [7], in experiment [8], in [9] and in [10] was inactive.

Consider `Cn1cnc2c1c(=O)[nH]c(=O)n2C`, for which the Potency result in [2], in experiment [3], in [4], in experiment [5] and in experiment [6] was “inactive” throughout. Further, the compound was classed as inactive in [7], in experiment [8], in [9] and in [10].

In the case of `COC(=O)c1ccc(O)cc1`, the Potency result in experiment [1], in [2], in [3] and in experiment [4] was “inactive” in each case. Moreover, the compound was called inactive in experiment [7], in experiment [8], in [9] and in experiment [10].
